Experimental data published in the supplement of paper PMC10849652.
Of roughly 7,900 targets only a part is listed; those with a hit were picked by preference. About 0.6% of all pairs of compound and target were hits.

compound: c1cn2cc(-c3ccc4cn[nH]c4c3)nc(Nc3ccc(N4CCOCC4)cc3)c2n1 [entospletinib]; assay: log2 fold change, soluble protein after heating vs DMSO (PISA); higher = thermal stabilisation; K562 cells, 10 uM, 30 min; active = over 0.2 and 3.5 SD of the protein, either way, in both replicates (recomputed)
How it was run: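 Soluble protein was defined as the supernatant after 21,000xg for 90 min. It came from K562 cells at 2×10^6 cells/mL given 10 μM compound for 30 min, heated in aliquots for 3 min across 48°C-58°C, pooled, and extracted in PBS with 0.5% NP-40 at 4°C, and was quantified by TMTpro 16plex LC-MS/MS with equalised channel sums. Thermal stability against control samples, from duplicates, is reported as log2 fold change.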

UniProt P48449, sequence (P48449 whole entry, looked up): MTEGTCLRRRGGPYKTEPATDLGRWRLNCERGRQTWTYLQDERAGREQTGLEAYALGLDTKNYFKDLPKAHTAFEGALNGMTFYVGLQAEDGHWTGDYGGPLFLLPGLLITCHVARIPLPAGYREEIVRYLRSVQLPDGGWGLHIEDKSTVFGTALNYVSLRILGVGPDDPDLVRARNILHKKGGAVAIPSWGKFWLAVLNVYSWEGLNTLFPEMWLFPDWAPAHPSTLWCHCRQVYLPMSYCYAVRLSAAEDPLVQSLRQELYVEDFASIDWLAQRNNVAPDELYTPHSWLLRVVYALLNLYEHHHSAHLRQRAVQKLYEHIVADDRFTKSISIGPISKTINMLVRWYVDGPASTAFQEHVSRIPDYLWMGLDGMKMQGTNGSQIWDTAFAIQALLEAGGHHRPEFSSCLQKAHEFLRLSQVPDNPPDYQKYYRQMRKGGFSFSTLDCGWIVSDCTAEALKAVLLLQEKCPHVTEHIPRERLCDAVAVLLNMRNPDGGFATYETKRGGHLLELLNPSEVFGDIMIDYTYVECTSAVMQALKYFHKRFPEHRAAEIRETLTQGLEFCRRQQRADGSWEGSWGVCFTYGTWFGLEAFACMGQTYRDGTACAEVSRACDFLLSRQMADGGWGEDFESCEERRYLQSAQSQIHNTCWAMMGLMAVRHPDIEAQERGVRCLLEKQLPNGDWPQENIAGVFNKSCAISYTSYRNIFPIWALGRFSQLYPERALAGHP
UniProt P51884, sequence (P51884 whole entry, looked up): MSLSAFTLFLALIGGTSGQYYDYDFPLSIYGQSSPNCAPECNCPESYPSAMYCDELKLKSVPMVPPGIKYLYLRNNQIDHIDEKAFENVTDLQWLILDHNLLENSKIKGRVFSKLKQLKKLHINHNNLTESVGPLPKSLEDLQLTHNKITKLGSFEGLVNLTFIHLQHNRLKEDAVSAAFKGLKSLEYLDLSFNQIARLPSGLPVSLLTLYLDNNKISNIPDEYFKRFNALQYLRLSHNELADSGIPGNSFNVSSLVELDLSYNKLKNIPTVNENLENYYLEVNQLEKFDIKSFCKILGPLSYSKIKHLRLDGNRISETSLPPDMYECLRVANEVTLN
UniProt P50748, sequence (P50748 whole entry, looked up): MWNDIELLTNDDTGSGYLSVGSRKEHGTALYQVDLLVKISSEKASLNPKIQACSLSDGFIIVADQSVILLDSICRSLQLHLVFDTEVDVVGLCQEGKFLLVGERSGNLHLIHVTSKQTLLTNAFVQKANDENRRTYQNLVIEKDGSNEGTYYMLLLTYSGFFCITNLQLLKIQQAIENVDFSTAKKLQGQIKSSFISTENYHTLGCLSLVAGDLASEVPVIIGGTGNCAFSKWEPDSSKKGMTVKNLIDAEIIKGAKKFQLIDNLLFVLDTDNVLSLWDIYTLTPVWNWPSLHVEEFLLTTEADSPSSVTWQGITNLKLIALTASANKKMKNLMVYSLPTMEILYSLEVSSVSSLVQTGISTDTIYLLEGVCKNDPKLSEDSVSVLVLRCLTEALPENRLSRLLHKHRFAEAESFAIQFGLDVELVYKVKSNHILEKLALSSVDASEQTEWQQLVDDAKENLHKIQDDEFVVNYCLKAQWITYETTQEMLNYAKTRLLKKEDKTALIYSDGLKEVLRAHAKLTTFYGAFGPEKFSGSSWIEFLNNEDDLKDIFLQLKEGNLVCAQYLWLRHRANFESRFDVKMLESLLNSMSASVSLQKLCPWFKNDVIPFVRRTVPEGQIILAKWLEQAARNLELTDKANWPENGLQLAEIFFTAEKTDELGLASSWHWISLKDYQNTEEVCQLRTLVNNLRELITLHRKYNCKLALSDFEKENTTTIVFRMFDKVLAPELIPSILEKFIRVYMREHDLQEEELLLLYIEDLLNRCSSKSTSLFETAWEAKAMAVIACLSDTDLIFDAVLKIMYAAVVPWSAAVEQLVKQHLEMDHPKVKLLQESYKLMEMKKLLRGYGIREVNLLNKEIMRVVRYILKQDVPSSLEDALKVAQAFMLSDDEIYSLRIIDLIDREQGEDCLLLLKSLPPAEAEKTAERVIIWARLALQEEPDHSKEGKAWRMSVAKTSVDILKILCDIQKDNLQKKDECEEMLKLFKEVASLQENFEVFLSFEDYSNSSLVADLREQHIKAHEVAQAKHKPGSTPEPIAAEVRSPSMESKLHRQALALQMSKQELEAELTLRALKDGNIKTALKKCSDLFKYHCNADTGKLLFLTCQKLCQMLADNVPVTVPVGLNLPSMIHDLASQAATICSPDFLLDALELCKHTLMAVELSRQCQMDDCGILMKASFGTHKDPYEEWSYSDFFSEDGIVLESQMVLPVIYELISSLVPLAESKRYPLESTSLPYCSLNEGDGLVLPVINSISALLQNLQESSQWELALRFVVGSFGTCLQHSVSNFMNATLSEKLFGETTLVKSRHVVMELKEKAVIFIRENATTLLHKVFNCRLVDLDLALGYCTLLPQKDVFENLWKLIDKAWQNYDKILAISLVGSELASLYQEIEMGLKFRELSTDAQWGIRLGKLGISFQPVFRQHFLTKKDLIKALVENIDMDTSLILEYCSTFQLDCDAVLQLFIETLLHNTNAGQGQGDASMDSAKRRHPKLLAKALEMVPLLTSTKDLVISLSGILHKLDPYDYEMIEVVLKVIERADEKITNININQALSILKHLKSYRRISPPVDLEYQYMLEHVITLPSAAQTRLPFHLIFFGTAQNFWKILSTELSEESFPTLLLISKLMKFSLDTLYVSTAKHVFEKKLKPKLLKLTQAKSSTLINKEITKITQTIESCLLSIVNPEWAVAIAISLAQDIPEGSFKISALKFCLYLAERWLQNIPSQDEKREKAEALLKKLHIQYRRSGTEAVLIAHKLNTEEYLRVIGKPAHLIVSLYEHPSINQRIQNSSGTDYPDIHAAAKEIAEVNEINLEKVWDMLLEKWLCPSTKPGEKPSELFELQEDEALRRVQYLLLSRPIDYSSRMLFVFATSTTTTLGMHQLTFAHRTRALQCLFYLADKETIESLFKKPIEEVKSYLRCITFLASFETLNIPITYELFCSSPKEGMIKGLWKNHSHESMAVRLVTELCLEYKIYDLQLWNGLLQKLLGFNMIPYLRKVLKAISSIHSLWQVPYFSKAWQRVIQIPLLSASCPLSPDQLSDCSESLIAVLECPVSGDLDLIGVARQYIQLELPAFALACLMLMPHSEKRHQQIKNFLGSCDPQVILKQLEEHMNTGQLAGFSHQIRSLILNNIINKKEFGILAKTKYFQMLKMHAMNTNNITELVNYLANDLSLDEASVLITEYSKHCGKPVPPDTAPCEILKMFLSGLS
UniProt Q9UBF1, sequence (Q9UBF1 whole entry, looked up): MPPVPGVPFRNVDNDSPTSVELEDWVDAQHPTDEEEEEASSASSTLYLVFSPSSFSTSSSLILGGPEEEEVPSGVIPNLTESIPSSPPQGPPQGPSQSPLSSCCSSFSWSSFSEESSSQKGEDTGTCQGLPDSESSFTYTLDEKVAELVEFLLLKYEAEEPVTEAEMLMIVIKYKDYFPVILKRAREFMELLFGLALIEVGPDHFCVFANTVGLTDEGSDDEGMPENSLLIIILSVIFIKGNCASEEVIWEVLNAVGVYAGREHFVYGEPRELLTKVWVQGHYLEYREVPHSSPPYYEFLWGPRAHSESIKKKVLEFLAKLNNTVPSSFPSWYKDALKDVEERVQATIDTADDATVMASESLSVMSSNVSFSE
UniProt P02545, sequence (P02545 whole entry, looked up): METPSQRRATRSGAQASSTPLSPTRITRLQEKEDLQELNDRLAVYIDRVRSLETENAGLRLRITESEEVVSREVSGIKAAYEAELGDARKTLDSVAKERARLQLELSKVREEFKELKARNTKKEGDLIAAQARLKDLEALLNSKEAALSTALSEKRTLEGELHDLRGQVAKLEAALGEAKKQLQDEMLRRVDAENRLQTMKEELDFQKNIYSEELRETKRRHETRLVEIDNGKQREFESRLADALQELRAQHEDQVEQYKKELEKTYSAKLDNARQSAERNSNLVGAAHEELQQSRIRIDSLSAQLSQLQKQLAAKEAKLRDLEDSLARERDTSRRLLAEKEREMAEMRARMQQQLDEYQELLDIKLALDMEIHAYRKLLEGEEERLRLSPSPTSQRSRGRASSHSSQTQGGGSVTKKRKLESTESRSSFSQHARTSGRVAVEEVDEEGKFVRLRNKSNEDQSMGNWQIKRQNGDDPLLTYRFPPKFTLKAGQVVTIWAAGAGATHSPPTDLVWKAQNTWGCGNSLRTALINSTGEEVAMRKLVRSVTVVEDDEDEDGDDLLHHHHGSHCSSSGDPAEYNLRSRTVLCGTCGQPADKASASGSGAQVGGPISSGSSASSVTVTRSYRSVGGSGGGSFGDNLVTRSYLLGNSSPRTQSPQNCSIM
UniProt Q16539, sequence (Q16539 whole entry, looked up): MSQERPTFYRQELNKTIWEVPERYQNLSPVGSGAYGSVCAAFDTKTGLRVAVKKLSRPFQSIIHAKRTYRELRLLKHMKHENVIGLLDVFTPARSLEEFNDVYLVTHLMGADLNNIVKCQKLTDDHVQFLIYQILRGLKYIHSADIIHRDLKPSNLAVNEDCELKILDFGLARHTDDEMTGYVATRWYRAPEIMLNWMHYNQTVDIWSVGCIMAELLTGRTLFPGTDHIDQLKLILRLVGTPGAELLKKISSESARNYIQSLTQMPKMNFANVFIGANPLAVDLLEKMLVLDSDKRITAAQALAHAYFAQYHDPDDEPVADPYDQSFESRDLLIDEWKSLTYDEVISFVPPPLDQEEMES
UniProt A4D2B0, sequence (A4D2B0 whole entry, looked up): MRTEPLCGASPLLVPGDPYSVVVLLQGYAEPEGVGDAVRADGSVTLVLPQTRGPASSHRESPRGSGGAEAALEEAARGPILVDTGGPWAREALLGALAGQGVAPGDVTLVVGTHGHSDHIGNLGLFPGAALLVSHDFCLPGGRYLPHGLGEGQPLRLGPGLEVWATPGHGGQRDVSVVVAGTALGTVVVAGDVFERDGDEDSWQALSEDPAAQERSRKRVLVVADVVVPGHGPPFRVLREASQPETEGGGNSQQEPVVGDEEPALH

log2 fold change, inactive:
MED17 (UniProt Q9NVC6) -0.068
KDM5D isoform 3 (UniProt Q9BY66) -0.056
LSR (UniProt Q86X29) -0.006
IPO7 (UniProt O95373) 0.027
MAGEC2 (UniProt Q9UBF1) 0.061
LIAS (UniProt O43766) 0.113
MIER1 isoform 12 (UniProt Q8N108) -0.002
LRBA, A0A494BZW2 -0.025
LSS (UniProt P48449) 0.004
LMNA (UniProt P02545) -0.025
MFSD8 (UniProt Q8NHS3) 0.053
MAP3K4 isoform 2 (UniProt Q9Y6R4) 0.02
MAPK14 (UniProt Q16539) -0.006
MAGOHB (UniProt Q96A72) 0.097
MBLAC1 (UniProt A4D2B0) 0.083
KNTC1 (UniProt P50748) 0
JMJD6 isoform 3 (UniProt Q6NYC1) 0.006
LYN (UniProt P07948) -0.024
MARCKS (UniProt P29966) 0.004
MFSD1 isoform 6 (UniProt Q9H3U5) 0.013
KLHL18 (UniProt O94889) -0.016
MEPCE (UniProt Q7L2J0) 0.154
LPIN1 isoform 7 (UniProt Q14693) -0.078
MAP4 (UniProt E7EVA0) -0.007
ITPRID2 (UniProt P28290) -0.017
ILRUN (UniProt Q9H6K1) -0.004
MAP4K4 isoform 6 (UniProt O95819) -0.103
LDAH isoform 2 (UniProt Q9H6V9) 0.016
LMF2 (UniProt Q9BU23) -0.019
LUC7L3 (UniProt O95232) -0.005
MIEF1 (UniProt Q9NQG6) 0.032
ITM2B (UniProt Q9Y287) -0.011
LUM (UniProt P51884) 0.331
KIF1B isoform 4 (UniProt O60333) -0.013
